Assay [1] addresses Luciferin 4-monooxygenase (Photinus pyralis) (UniProt P08659). In words: qHTS assay to identify small molecule inhibitors of firefly luciferase (AID 1224835). Note: nearly all actives have a fitted effect of over 25% in size. Note: potency is the fitted concentration of half-maximal effect. Summed up: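 Quantitative HTS format; KM concentrations of both substrates. Purified P. pyralis FLuc activity quantified from luminescence images.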
A short description of assay [2]: qHTS assay to identify small molecule agonists of the constitutive androstane receptor (CAR) signaling pathway - cell viability counter screen (AID 1224836). Note: nearly all actives have a fitted effect of over 45% in size. Summed up:
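Viability read-out: CellTiter-Fluor fluorescence after 23 h compound exposure at 37 C/5% CO2 in double-stable HepG2-CYP2B6-hCAR cells, with PK11195 present at 0.75 uM final; compounds tested in 15-point titration.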
Background: qHTS replaces the single test concentration by a dilution series.

Assay [3] in a line: qHTS assay to identify small molecule antagonists of the constitutive androstane receptor (CAR) signaling pathway - cell viability counter screen (AID 1224837). Note: nearly all actives have a fitted effect of over 45% in size. Summed up: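 HepG2 cells stably carrying hCAR and CYP2B6-2.2kb reporter, stimulated with 50 nM CITCO and compounds at 15 concentrations for 23 h at 37 C. Viability measured by CellTiter-Fluor fluorescence.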
Assay [4] has as its target Nuclear receptor subfamily 1 group I member 3 (Homo sapiens) (UniProt Q14994). In words: qHTS assay to identify small molecule antagonists of the constitutive androstane receptor (CAR) signaling pathway (AID 1224838). Note: nearly all actives have a fitted effect of over 40% in size. Note: potency is the fitted concentration of half-maximal effect. Summed up: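 HepG2 cells stably carrying hCAR and a CYP2B6-2.2kb luciferase reporter, seeded 4 hrs before compound (15 concentrations). Stimulated with 50 nM CITCO for 24 hr at 37 C. ONE-Glo luminescence read after 30 min at room temperature.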

For assay [5] the target is unchanged. In words: qHTS assay to identify small molecule agonists of the constitutive androstane receptor (CAR) signaling pathway (AID 1224839). Note: nearly all actives have a fitted effect of over 15% in size. Note: potency is the fitted concentration of half-maximal effect. In outline:
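Luminescence read-out (ONE-Glo, 30 min, room temperature) from double-stable HepG2-CYP2B6-hCAR cells exposed 24 h to 15-point compound series in presence of 0.75 uM PK11195 final.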

A short description of assay [6]: qHTS assay to identify small molecule antagonists of the estrogen related receptor signaling pathway with the pleiotropic PPARgamma coactivator (PGC) from Tox21 10K library - cell viability counter screen (AID 1224840; active = well fitted cell-killing curve with a large enough effect in the repeat runs, not every such curve was filed as active; note: nearly all actives have a fitted effect of over 40% in size). In outline:
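PGC/ERR cells (2,000/well) plated 6 h, then compound-treated for 17.5 h at 37 C. Viability measured by CellTiter-Fluor fluorescence after 30 min at 37 C, multiplexed with the pathway assay.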

The target of assay [7] is Thyrotropin receptor (Homo sapiens) (UniProt P16473). Kind of assay: qHTS assay to identify small molecule agonists of the thyroid stimulating hormone receptor (TSHR) signaling pathway (AID 1224843; calls by dose curve; note: nearly all actives have a fitted effect of over 45% in size). Summed up:
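Cell line HEK293 with TSHR; density 800/well. Exposure 30 min RT. Readout HTRF cAMP (cAMP-d2/anti-cAMP-cryptate), 1 h RT before reading.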

Assay [8] in a line: qHTS assay to identify small molecule agonists of the hypoxia (HIF-1) signaling pathway - cell viability counter screen (AID 1224844; calls by dose curve; note: nearly all actives have a fitted effect of over 50% in size). In outline: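 HRE-bla ME-180 cells, 2,000/well in 0.5% dialyzed FBS medium, treated 17 h at 37C with compounds. Viability read in the same wells as the bla reporter, by CellTiter-Glo luminescence after 30 min at room temperature.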
Assay [9] can be described thus: qHTS assay to identify small molecule agonists of H2AX (AID 1224845; active = well fitted activation curve with a large enough effect in the signal ratio in the repeat runs, not every such curve was filed as active; the % refers to the signal ratio; note: potency is the fitted concentration of half-maximal effect). In outline:
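Wild-type CHO-K1 cells plated overnight, then exposed 3 hr at 37C to compounds at 15 concentrations (0.76% DMSO). Lysed, then HTRF anti-pH2AX(S139)-cryptate/anti-H2AX-d2 detection after 24 hr at room temperature; emissions 665 and 620 nm.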

Assay [10] in a line: qHTS assay to identify small molecule agonists of the hypoxia (HIF-1) signaling pathway (AID 1224846; active = well fitted activation curve with a large enough effect in the signal ratio in the repeat runs, not every such curve was filed as active; the % refers to the signal ratio). Summed up: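 HRE-bla ME-180 beta-lactamase reporter cells in medium with 0.5% dialyzed FBS, pre-incubated 5 h then exposed to compounds 17 h at 37C, 5% CO2; reporter induction read with CCF4-AM FRET substrate.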
Assay [11] is described as follows: qHTS assay to identify small molecule agonists of H2AX - cell viability counter screen (AID 1224847; calls by dose curve; note: top concentration of the series differs between compounds; nearly all actives have a fitted effect of over 30% in size). Summed up:
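CHO-K1 wt, 1000 cells/well, o/n 37C; cpds 15 conc, 3 h 37C, 0.76% DMSO; CellTiter-Glo, 30 min RT, luminescence.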

The nature of assay [12]: qHTS RealTime-Glo MT Cell Viability Assay in HepG2 cells - 24 hour (AID 1224867). Note: nearly all actives have a fitted effect of over 50% in size. Summed up: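 Cell number in HepG2 cultures estimated from NanoLuc luminescence generated by metabolic reduction of a prosubstrate by living cells. The homogeneous, nonlytic format allowed repeated reads at 0, 8, 16, 24, 32 and 40 h of compound exposure.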
Assay [13] in a line: qHTS RealTime-Glo MT Cell Viability Assay in HEK293 cells - 32 hour (AID 1224868). For activity change, negative = cytotoxic: top concentration of the series differs between compounds. Note: nearly all actives have a fitted effect of over 50% in size. Note: potency is the fitted concentration of half-maximal effect. In outline: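 Homogeneous bioluminescent viability format in HEK293 cells (600 cells/well). Following 5 h at 37 C/5% CO2, 23 nL compound was pintooled; the signal was measured repeatedly during 40 h incubation.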
Assay [14] is described as follows: A CellTox Green Cytotoxicity Assay to monitor cytotoxicity in HEK293 cells - 0 hour (AID 1224869). Note: nearly all actives have a fitted effect of over 50% in size. Note: potency is the fitted concentration of half-maximal effect. In outline: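 HEK293 cells, 600/well, were preincubated 5 hours and then exposed to compounds at 37 C for up to 40 hours. A cell-impermeant cyanine dye staining dead-cell DNA was read by fluorescence at 0, 8, 16, 24, 32 and 40 h time points.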
Assay [15] in a line: qHTS RealTime-Glo MT Cell Viability Assay in HepG2 cells - 40 hour (AID 1224870). Note: nearly all actives have a fitted effect of over 50% in size. In outline: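 HepG2 cells mixed with RealTime-Glo MT reagents (NanoLuc plus cell-permeant prosubstrate) were seeded at 600 cells/well, incubated 5 h at 37 C/5% CO2, then pinned with compounds in DMSO; nonlytic luminescence tracked viability during 40 h treatment.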
Assay [16] is described as follows: qHTS assay to identify small molecule antagonists of the estrogen related receptor signaling pathway with the pleiotropic PPARgamma coactivator (PGC) from Tox21 10K library (AID 1224841; call rule not given here; note: potency is the fitted concentration of half-maximal effect). Summed up:
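PGC/ERR cell line, 2,000 cells/well, pre-incubated 6 hours at 37 C, then exposed to compounds for 18 hours at 37 C; luciferase read with One-Glo luminescence after 30 min at room temperature.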

The nature of assay [17]: qHTS assay to identify small molecule agonists of the estrogen related receptor signaling pathway with the pleiotropic PPARgamma coactivator (PGC) from Tox21 10K library (AID 1224842). Note: nearly all actives have a fitted effect of over 15% in size. Note: potency is the fitted concentration of half-maximal effect. In outline:
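PGC/ERR reporter cells (NTP line) were seeded 2,000 per well, rested 6 h at 37 C/5% CO2, then pin-dosed with compounds in DMSO for 18 h at 37 C; luciferase read by One-Glo luminescence after 30 min at room temperature.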

Assay [18] in a line: qHTS assay to identify small molecule antagonists of the estrogen related receptor (ERR) signaling pathway from Tox21 library (AID 1224848). Note: nearly all actives have a fitted effect of over 50% in size. Note: potency is the fitted concentration of half-maximal effect. In outline: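 Screening used an ERR reporter line supplied by NTP, exposed for 18 h at 37 C to library compounds delivered in DMSO. Signal was luciferase luminescence developed with ONE-Glo at room temperature for 30 min.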
Assay [19] in a line: qHTS assay to identify small molecule agonists of the estrogen related receptor (ERR) signaling pathway from Tox21 library (AID 1224849; calls by dose curve; note: nearly all actives have a fitted effect of over 15% in size). To be noted: ERR reporter cell line, ONE-Glo luciferase, 18 h. In outline:
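ERR reporter cells (NTP line) pre-incubated 6 hours at 37 C, then exposed to compounds for 18 hours at 37 C. ONE-Glo luciferase luminescence was read after 30 minutes at room temperature.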

Assay [20] can be described thus: qHTS assay to identify small molecule antagonists of the estrogen related receptor (ERR) signaling pathway from Tox21 library - cell viability counter screen (AID 1224834). Note: nearly all actives have a fitted effect of over 30% in size. In outline:
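ERR reporter cells, 2,000 per well, rested 6 h, then exposed to compound in DMSO for 17.5 hours at 37 C. Viability read as fluorescence after 30 min with CellTiter-Fluor.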

Each structure is given as a SMILES string. Values joined by “and” are separate entries in the source; they are usually repeats but may differ in a detail not shown here. Equal entries are not always repeated. Unmarked numbers belong to inactive results. Inconclusive results are not listed. Active and inactive are the calls of the source. Unless noted, calls come from the whole dose curve; as a rule, active = well fitted curve in the direction sought with a large enough effect in the repeat runs; inconclusive = weak or mixed curves; inactive = no such curve, though single readings can be large; an effect the other way counts as inactive or inconclusive.
% is set by controls: 0 for no effect and ±100 for the full control effect.

Sequence of Luciferin 4-monooxygenase (Photinus pyralis) (P08659 whole entry, looked up): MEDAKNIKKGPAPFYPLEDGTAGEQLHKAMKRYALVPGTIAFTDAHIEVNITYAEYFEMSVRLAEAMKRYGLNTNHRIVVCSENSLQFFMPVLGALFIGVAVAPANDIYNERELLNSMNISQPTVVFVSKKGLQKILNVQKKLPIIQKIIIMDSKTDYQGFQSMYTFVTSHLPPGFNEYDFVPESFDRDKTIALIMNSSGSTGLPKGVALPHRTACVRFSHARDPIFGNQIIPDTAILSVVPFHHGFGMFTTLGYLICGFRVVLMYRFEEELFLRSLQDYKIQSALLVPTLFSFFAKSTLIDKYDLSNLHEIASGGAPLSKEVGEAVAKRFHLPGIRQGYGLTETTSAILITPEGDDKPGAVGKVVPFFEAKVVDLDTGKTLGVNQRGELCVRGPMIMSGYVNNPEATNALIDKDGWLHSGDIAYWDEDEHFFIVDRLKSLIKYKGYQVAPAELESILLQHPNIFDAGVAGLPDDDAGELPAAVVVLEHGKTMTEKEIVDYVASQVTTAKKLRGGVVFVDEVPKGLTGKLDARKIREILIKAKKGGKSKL
Sequence of Thyrotropin receptor (Homo sapiens) (P16473 whole entry, looked up): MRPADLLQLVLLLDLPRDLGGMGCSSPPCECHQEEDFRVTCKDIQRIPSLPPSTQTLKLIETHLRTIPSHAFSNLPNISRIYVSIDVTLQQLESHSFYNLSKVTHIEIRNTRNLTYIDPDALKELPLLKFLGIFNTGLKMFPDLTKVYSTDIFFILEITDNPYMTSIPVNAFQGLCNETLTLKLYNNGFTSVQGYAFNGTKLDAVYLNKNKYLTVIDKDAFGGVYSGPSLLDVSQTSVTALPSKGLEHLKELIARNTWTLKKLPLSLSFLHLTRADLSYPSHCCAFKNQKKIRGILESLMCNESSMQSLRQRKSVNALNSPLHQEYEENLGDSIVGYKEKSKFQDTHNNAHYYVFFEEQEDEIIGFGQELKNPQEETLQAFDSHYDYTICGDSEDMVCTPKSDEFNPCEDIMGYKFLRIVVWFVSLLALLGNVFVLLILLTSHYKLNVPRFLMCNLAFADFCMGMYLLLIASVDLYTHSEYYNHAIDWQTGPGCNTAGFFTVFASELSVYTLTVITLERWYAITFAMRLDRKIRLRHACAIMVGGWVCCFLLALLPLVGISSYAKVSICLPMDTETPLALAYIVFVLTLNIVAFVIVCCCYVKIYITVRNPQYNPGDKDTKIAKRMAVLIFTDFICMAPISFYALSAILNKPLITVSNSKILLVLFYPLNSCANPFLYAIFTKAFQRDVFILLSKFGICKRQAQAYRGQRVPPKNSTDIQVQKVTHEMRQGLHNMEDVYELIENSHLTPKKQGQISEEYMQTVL
Sequence of Nuclear receptor subfamily 1 group I member 3 (Homo sapiens) (Q14994 whole entry, looked up): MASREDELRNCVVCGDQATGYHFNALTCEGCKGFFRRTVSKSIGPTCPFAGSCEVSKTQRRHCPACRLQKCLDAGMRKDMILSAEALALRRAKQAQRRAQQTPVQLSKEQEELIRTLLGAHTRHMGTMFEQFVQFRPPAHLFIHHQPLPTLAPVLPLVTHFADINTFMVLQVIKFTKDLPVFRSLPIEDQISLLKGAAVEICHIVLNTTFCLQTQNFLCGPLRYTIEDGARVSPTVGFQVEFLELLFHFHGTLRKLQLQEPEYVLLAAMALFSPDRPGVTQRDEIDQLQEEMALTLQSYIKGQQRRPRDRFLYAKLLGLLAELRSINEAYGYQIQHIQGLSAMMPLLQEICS

In the case of `O=C(O)c1ccc2cc(C(=O)O)ccc2c1`, the Potency entry in assay [1], in assay [2], in [3], in assay [4], in assay [5] and in [6] was “inactive” each time. The Potency result in [7], in assay [8], in assay [9], in assay [10], in assay [11] and in assay [12] was “inactive” each time. Moreover, the Potency result in [13], in assay [14] and in [15] was “inactive” throughout.
For `C#C[C@]1(OC(C)=O)CC[C@H]2[C@@H]3CCC4=C[C@@H](OC(C)=O)CC[C@@H]4[C@H]3CC[C@@]21C`, the Potency result in assay [1], in [2], in assay [3], in [5], in [6] and in assay [17] was “inactive” throughout. Further, the Potency entry in assay [7], in assay [8], in assay [10], in [12], in assay [14] and in [15] was “inactive” in each case. Further, the Potency in [16] was 21.1 µM (active); in assay [18], 23.7 µM (active); in assay [13] it was 21.3 µM (active). In addition, the activity change, positive = activation in assay [19] (at 42.5 µM (top of the series)) was -53.5%.
With `CCN(CCN)c1cccc(C)c1`, the Potency result in [1], in assay [2], in [3], in [4], in assay [5] and in [6] was “inactive” throughout. In addition, the Potency entry in assay [16], in assay [17], in [7], in assay [8], in assay [9] and in assay [10] was “inactive” throughout. Moreover, the Potency result in assay [11], in assay [12], in assay [13] and in [15] was “inactive” throughout. In addition, the activity change, positive = activation in [19] (at 92.4 µM (top of the series)) is -29% and -22.9%.
For `Nc1ccc(C(=O)O)c(O)c1`, the Potency entry in [1], in assay [2], in assay [3], in [4], in assay [6] and in assay [16] was “inactive” throughout. For the same molecule, the Potency result in assay [17], in assay [7], in assay [8], in assay [9], in assay [11] and in assay [12] was “inactive” each time. For the same molecule, the Potency result in [13] and in [15] was “inactive” in each case. Besides, the activity change, positive = activation in assay [19] (at 42.5 µM (top of the series)) is -27.4%.
Regarding `O=C(O)CN(CCN(CC(=O)O)CC(=O)O)CC(=O)O`, the viability change, negative = cytotoxic in assay [20] was 1.59% [at 3.27 µM]; in [6] it was 1.11% [at 3.27 µM]. Moreover, the Potency in assay [4] was 1.94 µM (active); in assay [9], 4.52 µM (active); in assay [14], 1.96 µM (active). The activation was -0.673% [at 3.27 µM] in assay [5] and -1.34% [at 3.27 µM] in assay [7]. The activity change, negative = cytotoxicity was -5.08% [at 5.43 µM] in [11] and 3.3% [at 2.72 µM] in [12]. Also, the activity change, negative = cytotoxic in assay [13] was 9.19% [at 2.72 µM]; in assay [15], 12.4% [at 2.72 µM].
On to `COc1cc(/C=C/c2ccccc2)oc(=O)c1`, for which the Potency in [1] is 7.35 µM (active); in assay [5], 7.96 µM (active); in assay [17], 5.64 µM (active). For the same molecule, the Potency result in assay [2], in [3], in [4], in [6], in assay [16] and in [7] was “inactive” each time. Moreover, the Potency entry in [8], in assay [9], in [10], in assay [11], in assay [18] and in [12] was “inactive” in each case. In addition, the Potency result in assay [14] and in [15] was “inactive” in each case. In addition, the activity change, positive = activation in assay [19] (at 92.4 µM (top of the series)) was 36.4% (active).
For `COc1c(C)c2c(c(O)c1C/C=C(\C)CCC(=O)OCCN1CCOCC1)C(=O)OC2`, the Potency entry in assay [1], in assay [2], in [3], in [6], in assay [16] and in assay [7] was “inactive” throughout. Also, the Potency entry in [10], in assay [11], in assay [18], in assay [12], in [13] and in assay [14] was “inactive” each time. Also, the Potency entry in assay [15] is “inactive”. For the same molecule, the Potency is 1.06 µM (active) in assay [4] and 0.237 µM (active) in assay [17]. For the same molecule, the activity change, positive = activation in assay [19] (at 42.5 µM (top of the series)) was -23.6%.

These data come from PubChem BioAssay (Tox21).
